Assay results from the supplement of paper PMC11732987, “Enantioselective OTUD7B fragment discovery through chemoproteomics screening and high-throughput optimisation” (Communications Chemistry, 2025).
A number with no mark means an inactive call.

What was measured:
Experiment in all cases: log2 ratio of Biotin-Ahx-Ub-VS probe labelling (fragment/DMSO); higher = less target engagement (more negative = stronger competition), active = hit call of the paper (q ≤ 0.05, log2 ratio ≤ -1)
Settings in all cases: compound concentration: 200 uM; treatment time: 3 h
OTUD6B = target: T1, OTUD6B (UniProt Q8N6M0)
T1 sequence (whole entry): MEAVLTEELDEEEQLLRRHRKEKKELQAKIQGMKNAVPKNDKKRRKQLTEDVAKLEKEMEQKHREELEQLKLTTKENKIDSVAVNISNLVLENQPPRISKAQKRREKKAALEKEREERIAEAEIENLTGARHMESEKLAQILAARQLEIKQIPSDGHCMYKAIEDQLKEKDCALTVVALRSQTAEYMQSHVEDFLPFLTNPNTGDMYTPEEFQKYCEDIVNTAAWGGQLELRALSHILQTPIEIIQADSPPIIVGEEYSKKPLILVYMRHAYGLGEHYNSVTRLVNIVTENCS
Procedure, shortened: (§1)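 Global-median-normalised Spectronaut label-free quantities were compared by unpaired t-test, and values are average log2 ratios of fragment over vehicle. Only proteins with ≥2 unique peptides were used. HEK293T lysate (495 µg per sample) was treated in triplicate with fragment at 200 µM or vehicle for 3 h and then with Biotin-Ahx-Ub-VS at 0.5 µM final for 1 h. Labelled DUBs were then NeutrAvidin-enriched, digested with LysC and trypsin, and run by diaPASEF LC-MS/MS.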

OTUD7B = target: T2, OTUD7B (UniProt Q6GQQ9)
T2 sequence (whole entry): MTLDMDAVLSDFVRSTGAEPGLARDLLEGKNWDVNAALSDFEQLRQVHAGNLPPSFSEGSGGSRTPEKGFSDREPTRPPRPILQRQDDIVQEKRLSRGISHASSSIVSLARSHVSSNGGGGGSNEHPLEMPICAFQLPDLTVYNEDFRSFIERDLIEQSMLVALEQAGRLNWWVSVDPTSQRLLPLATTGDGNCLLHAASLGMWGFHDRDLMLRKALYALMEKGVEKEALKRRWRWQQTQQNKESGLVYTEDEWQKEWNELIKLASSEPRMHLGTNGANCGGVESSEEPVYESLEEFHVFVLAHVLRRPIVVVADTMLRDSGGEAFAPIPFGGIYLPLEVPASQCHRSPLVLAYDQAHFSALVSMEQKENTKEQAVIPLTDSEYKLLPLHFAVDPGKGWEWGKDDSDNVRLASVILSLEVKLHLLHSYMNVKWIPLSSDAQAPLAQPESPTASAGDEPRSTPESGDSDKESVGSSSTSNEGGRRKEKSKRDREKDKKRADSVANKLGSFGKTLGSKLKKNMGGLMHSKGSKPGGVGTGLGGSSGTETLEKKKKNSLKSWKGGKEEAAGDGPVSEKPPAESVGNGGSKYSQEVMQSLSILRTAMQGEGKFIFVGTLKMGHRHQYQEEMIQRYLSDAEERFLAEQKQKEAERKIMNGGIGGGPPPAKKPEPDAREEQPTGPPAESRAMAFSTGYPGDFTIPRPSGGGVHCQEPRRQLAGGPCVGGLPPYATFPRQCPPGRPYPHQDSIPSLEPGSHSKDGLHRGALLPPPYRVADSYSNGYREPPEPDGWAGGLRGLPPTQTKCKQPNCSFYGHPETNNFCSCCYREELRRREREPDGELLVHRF
Procedure, shortened: as §1

PRPF8 = PRPF8 (UniProt Q6P2Q9)
Procedure, shortened: as §1

PSMD7 = target: T3, PSMD7 (UniProt P51665)
T3 sequence (whole entry): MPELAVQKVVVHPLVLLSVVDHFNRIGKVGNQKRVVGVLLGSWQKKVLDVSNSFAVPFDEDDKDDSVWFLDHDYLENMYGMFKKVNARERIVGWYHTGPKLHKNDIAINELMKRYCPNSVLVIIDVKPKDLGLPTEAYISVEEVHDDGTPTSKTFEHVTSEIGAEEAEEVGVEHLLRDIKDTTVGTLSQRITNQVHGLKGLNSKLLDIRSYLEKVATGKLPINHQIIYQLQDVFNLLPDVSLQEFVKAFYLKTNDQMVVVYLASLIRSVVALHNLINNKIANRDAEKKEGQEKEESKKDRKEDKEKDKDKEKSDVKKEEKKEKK
Procedure, shortened: as §1

UCHL1 = UCHL1 (UniProt P09936)
UCHL1, sequence (P09936 whole entry, looked up): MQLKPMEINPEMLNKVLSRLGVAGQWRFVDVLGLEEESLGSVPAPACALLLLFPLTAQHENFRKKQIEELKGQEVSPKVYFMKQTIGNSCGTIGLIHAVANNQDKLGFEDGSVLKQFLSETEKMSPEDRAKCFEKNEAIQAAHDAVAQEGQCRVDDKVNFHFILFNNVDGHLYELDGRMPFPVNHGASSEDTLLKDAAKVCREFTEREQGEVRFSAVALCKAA
Procedure, shortened: as §1

UCHL3 = target: T4, UCHL3 (UniProt P15374)
T4 sequence (whole entry): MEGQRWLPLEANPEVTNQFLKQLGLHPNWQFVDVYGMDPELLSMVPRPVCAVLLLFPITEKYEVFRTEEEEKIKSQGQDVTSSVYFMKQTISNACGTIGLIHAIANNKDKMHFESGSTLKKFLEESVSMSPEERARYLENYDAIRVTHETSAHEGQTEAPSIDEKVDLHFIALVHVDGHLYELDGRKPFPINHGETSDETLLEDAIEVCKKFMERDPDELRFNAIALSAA
Procedure, shortened: as §1

UCHL5 = target: T5, UCHL5 (UniProt Q9Y5K5)
T5 sequence (whole entry): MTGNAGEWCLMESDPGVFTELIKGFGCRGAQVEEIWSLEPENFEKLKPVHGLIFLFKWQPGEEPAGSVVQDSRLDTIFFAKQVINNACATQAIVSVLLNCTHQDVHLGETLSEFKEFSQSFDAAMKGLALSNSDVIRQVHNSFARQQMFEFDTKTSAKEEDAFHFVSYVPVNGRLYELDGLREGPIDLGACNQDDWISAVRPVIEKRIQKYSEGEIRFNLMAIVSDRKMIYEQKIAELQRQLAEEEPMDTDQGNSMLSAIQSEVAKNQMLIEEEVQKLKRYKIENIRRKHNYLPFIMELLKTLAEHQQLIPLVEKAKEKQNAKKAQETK
Procedure, shortened: as §1

USP10 = USP10 (UniProt Q14694)
USP10, sequence (Q14694 whole entry): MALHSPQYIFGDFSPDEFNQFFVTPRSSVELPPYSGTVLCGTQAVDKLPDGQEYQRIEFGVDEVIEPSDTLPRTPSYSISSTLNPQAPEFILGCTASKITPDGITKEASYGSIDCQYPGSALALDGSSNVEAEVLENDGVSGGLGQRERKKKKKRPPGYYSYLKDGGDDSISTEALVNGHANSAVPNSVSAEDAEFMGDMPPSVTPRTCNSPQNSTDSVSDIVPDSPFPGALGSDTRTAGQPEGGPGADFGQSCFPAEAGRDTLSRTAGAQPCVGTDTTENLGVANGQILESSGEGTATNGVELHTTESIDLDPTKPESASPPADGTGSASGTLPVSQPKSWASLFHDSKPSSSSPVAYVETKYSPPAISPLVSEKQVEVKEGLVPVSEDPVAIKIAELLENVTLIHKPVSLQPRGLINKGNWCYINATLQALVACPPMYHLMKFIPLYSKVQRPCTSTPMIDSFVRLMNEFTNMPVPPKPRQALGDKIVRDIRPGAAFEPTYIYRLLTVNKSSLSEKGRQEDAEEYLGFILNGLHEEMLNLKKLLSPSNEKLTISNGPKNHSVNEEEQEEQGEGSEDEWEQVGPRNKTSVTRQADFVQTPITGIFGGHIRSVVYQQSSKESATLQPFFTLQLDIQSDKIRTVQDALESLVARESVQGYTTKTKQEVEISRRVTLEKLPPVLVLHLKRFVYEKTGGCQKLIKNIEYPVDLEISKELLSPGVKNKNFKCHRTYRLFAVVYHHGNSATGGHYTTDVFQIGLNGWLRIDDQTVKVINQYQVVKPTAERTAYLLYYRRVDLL
Procedure, shortened: as §1

USP15 = target: T6, USP15 (UniProt Q9Y4E8)
T6 sequence (whole entry): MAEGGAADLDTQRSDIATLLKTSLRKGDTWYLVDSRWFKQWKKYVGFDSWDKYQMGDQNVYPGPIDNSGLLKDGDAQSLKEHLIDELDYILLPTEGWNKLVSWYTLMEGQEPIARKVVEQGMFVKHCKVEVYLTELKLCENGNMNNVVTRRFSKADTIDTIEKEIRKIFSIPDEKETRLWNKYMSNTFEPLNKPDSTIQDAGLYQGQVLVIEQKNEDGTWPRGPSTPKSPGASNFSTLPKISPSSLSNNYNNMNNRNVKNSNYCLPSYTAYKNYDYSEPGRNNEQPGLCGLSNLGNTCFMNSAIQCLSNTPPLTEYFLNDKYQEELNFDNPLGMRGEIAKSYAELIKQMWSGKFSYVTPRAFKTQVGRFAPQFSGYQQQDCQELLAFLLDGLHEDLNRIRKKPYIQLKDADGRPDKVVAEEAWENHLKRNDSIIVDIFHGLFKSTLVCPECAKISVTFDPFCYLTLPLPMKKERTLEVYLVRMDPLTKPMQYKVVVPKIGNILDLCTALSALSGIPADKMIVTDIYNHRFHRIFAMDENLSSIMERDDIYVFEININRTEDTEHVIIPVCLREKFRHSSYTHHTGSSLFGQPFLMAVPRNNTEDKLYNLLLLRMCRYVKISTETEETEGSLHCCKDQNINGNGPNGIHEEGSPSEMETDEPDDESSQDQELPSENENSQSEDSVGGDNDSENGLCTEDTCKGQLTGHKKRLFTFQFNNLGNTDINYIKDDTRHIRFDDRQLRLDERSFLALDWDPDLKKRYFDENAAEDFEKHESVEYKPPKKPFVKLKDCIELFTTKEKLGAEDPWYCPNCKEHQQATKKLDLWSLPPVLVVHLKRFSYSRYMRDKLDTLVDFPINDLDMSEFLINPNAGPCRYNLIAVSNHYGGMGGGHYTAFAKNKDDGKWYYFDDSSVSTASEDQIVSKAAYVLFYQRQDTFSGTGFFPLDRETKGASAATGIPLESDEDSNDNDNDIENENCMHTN
Procedure, shortened: as §1

## Cc1c(NC(=O)CCl)c(=O)n(-c2ccccc2)n1C
OTUD6B
  log2 ratio of Biotin-Ahx-Ub-VS probe labelling: -0.0267
OTUD7B
  log2 ratio of Biotin-Ahx-Ub-VS probe labelling: -0.0828
PRPF8
  log2 ratio of Biotin-Ahx-Ub-VS probe labelling: 0.192
PSMD7
  log2 ratio of Biotin-Ahx-Ub-VS probe labelling: -0.0588
UCHL1
  log2 ratio of Biotin-Ahx-Ub-VS probe labelling: -1.04 (active)
UCHL3
  log2 ratio of Biotin-Ahx-Ub-VS probe labelling: 0.0974
UCHL5
  log2 ratio of Biotin-Ahx-Ub-VS probe labelling: -0.143
USP10
  log2 ratio of Biotin-Ahx-Ub-VS probe labelling: -0.099
USP15
  log2 ratio of Biotin-Ahx-Ub-VS probe labelling: -0.102
